Our source for the growth inhibition values is PubChem BioAssay (NCI).

Assay [1] in a line: NCI Yeast Anticancer Drug Screen. Data for the rad50 strain (AID 155).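 Also: 0% = growth of vehicle-only cultures of the same strain.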 The following applies: S. cerevisiae rad50 strain growth inhibition; at 50.0 µM; active compounds read high. In outline:
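Vehicle-treated cultures provide the reference for the growth inhibition reported for compound-exposed, repair-deficient yeast.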

Assay [2] is described as follows: NCI Yeast Anticancer Drug Screen. Data for the mec2-1 strain (AID 157). The settings on record: S. cerevisiae mec2-1 strain, at 50.0 µM, active compounds read high. The essentials:
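Each compound was tested on mec2-1 yeast, a strain altered in DNA damage repair or cell cycle control. Growth inhibition is reported relative to vehicle.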

Assay [3] is described as follows: NCI Yeast Anticancer Drug Screen. Data for the sgs1 mgt1 strain (AID 161).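 Also: 0% = growth of cultures given vehicle only.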 The settings on record: S. cerevisiae sgs1 mgt1 strain, at 50.0 µM, active compounds read high. In outline:
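Inhibition of yeast growth, normalised to vehicle-treated controls, is reported for a strain bearing genetic alterations in DNA damage repair.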

Assay [4] is described as follows: NCI Yeast Anticancer Drug Screen. Data for the cln2 rad14 strain (AID 165).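 Also: 0% = growth equal to vehicle treated cultures.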 The settings on record: S. cerevisiae cln2 rad14 strain, at 50.0 µM, active compounds read high. In outline: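 Test compounds were added to cln2 rad14 yeast cultures; inhibition of growth was then determined by comparison with vehicle treatment.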
A short description of assay [5]: NCI Yeast Anticancer Drug Screen. Data for the bub3 strain (AID 167). The settings on record: S. cerevisiae bub3 mutant strain, at 50.0 µM, active compounds read high. The essentials: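 Mutant yeast screening strain plus compound; vehicle-treated cultures serve as the 0% inhibition reference.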
Assay [6] in a line: NCI Yeast Anticancer Drug Screen. Data for the mlh1 rad18 strain (AID 175). The settings on record: S. cerevisiae mlh1 rad18 strain growth inhibition; at 50.0 µM; active compounds read high. The essentials:
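Inhibition values reflect reduced growth of mutant yeast versus vehicle-treated controls following compound exposure; the mutations affect DNA damage repair.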

Structures are written as SMILES. Compounds without any hit were thinned out: in the full panel of roughly 79,000, 15% have a hit. Unmarked numbers belong to inactive results. The source made the active and inactive calls. Rule as the data show it: active = growth inhibition above about 70%; inactive = the rest.

Consider `O=C(O)CCCC(=O)CCCC(=O)O.[Pb]`, for which the growth inhibition is -20% in assay [1]; -27.3% in assay [2]; -11.7% in assay [3]; -36.1% in assay [4]; 2.05% in assay [5]; -4.1% in assay [6].

As to `CC(=O)OC1CCC2(C)C(=CCC3C4C/C(=C\N5CCCC5)C(=O)C4(C)CCC32)C1` (configuration not stated), the growth inhibition was 51% in assay [1]; 99% (active) in assay [2]; 46.8% in assay [3]; 98.8% (active) in assay [4]; 97.2% (active) in assay [5]; 95.3% (active) in assay [6].

On to `Nc1ncn[nH]1`, for which the growth inhibition in assay [1] was -5.05%; in assay [2], 11.7%; in assay [3], -7.75%; in assay [4] it was 7.9%; in assay [5], 18.6%; in assay [6], -3.25%.

In the case of `C[N+]12CCC(c3ccccc3)(CC1)C(O)C2` (configuration not stated), the growth inhibition in assay [1] was -14.6%; in assay [2], -4.75%; in assay [3] it was 2.1%; in assay [4] it was -5.15%; in assay [5], 2.8%; in assay [6] it was 8.1%.

`CCN(CC)C(=S)[S][Pb]([CH2]C)([CH2]C)[CH2]C`: the growth inhibition in assay [1] was 3.5%; in assay [2], 9.25%; in assay [3] it was 30.2%; in assay [4], 16.9%; in assay [5] it was -1.35%; in assay [6], 10.2%.

As to `O=C1Nc2ccccc2C12CNCS2` (configuration not stated), the growth inhibition is 5.7% in assay [1]; 4.55% in assay [2]; -8.6% in assay [3]; -23.4% in assay [4]; -12.8% in assay [5]; 8.2% in assay [6].

On to `COc1ccc(C(=O)O)cc1[N+](=O)[O-]` (tested in a mixture with another compound), for which the growth inhibition in assay [1] was 9.25%; in assay [2], 4.45%; in assay [3], 5.55%; in assay [4], 7.4%; in assay [5], 11.4%; in assay [6] it was 15.1%.

Turning to `Cn1nnnc1NC#N`, the growth inhibition was -9.15% in assay [1]; 4.85% in assay [2]; 1% in assay [3]; 6.7% in assay [4]; 23.4% in assay [5]; -4.25% in assay [6].

Regarding `NC(c1ccccc1)C(Cl)c1ccccc1` (configuration not stated), the growth inhibition in assay [1] is -6.9%; in assay [2], -54.3%; in assay [3], 3.15%; in assay [4], -20.8%; in assay [5], 14.9%; in assay [6], -7.55%.

Regarding `CCCCOP(=S)(OCCCC)Oc1ccc(Cl)cc1Cl`, the growth inhibition in assay [1] was -4.95%; in assay [2], -41.4%; in assay [3] it was -0.55%; in assay [4], -0.25%; in assay [5], 17.5%; in assay [6], -1.95%.

Regarding `CN(C)c1cccc(NC2=NCCO2)c1`, the growth inhibition in assay [1] was -21.3%; in assay [2] it was -24.5%; in assay [3], -27.7%; in assay [4], 7.35%; in assay [5] it was -20.4%; in assay [6] it was -14.6%.

With `CC(=O)CCC(=O)O.[Ni]`, the growth inhibition in assay [1] was -37.5%; in assay [2], 0.2%; in assay [3], -7.45%; in assay [4] it was -27.4%; in assay [5], -7.65%; in assay [6], 1.9%.

As for `COC(=O)/C=C/[C@H]1[C@H](C)N1S(=O)(=O)c1ccc(C)cc1` (some centres not stated), the growth inhibition was 8.75% in assay [1]; 20.1% in assay [2]; 14.8% in assay [3]; 4.4% in assay [4]; -22.6% in assay [5]; -7.25% in assay [6].

Consider `CCC1(/C=C/C(C)C)C(=O)NC(=S)NC1=O`, for which the growth inhibition in assay [1] is -0.75%; in assay [2], 4.55%; in assay [3], -0.8%; in assay [4], 0.85%; in assay [5], 0.05%; in assay [6], 2.8%.

On to `O=S(=O)(F)c1ccccc1C[P+](c1ccccc1)(c1ccccc1)c1ccccc1`, for which the growth inhibition is 84.2% (active) in assay [1]; 86% (active) in assay [2]; 66% in assay [3]; 66.7% in assay [4]; 82.8% (active) in assay [5]; 91% (active) in assay [6].

On to `CC(Cl)CNC1c2ccccc2CC1O` (configuration not stated), for which the growth inhibition in assay [1] was -4.4%; in assay [2], -7.8%; in assay [3] it was -1.45%; in assay [4], -18.6%; in assay [5], -6.4%; in assay [6], 5.45%.

On to `CCC1(N)C(=O)OCc2c1cc1n(c2=O)Cc2cc3ccccc3nc2-1` (configuration not stated), for which the growth inhibition in assay [1] is 4.8%; in assay [2], -17.5%; in assay [3] it was -39.6%; in assay [4], -7.75%; in assay [5] it was -17.1%; in assay [6] it was -12.3%.

In the case of `N#CS.[Co+3].[NH-]CC[NH-].[NH-]CC[NH-].[NH-]CC[SH2+]`, the growth inhibition is 12.2% in assay [1]; 43% in assay [2]; 13.2% in assay [3]; 3.2% in assay [4]; 35.6% in assay [5]; 9.65% in assay [6].

Turning to `C1CN1[PH+](N1CC1)N1CC1.[C-]#[O+].[C-]#[O+].[C-]#[O+].[C-]#[O+].[C-]#[O+].[W]`, the growth inhibition in assay [1] was -12.8%; in assay [2] it was -3.85%; in assay [3], -21%; in assay [4], -43.9%; in assay [5], 13.1%; in assay [6], 3.1%.

On to `O=C(CCBr)Nc1ccc(Cl)cc1C(=O)c1ccccc1`, for which the growth inhibition in assay [1] was 6.65%; in assay [2], 5.5%; in assay [3], 10.2%; in assay [4] it was -2%; in assay [5], 54.8%; in assay [6], -5.95%.

As for `Nc1ccn(C2OC(COP(=O)(O)Oc3ccccc3)C(O)C2O)c(=O)n1` (configuration not stated), the growth inhibition in assay [1] was 11.1%; in assay [2], -11.8%; in assay [3] it was 17.8%; in assay [4], 4%; in assay [5], 5.2%; in assay [6] it was 11.3%.

For `CCCCCCCCCCOP(OCCCCCCCCCC)Oc1ccccc1`, the growth inhibition in assay [1] was 47.1%; in assay [2], -4.9%; in assay [3] it was 2.1%; in assay [4], 10.5%; in assay [5], 0.45%; in assay [6], 7.45%.
